Laboratory results as given in PubChem BioAssay AID1159580 (chemical genetic matrix, 2015).
Screen size: about 5,500 compounds; about 2,000 (36%) were called active. Roughly 18% stayed inconclusive and do not appear here. Cut-off read from the data, not from the text of the source: active = normalized growth mostly below about 0.91 (no sharp cut-off); inconclusive = no clear call, values can overlap the other calls; inactive = mostly above about 0.92. Some of the results follow.

Assay: chemical genetic growth profiling, strain panel (AID 1159580);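 note: tested at 20 µM; growth read once vehicle control cultures reached saturation at 30 °C; 1 = growth at the plate median or of vehicle wells; lower values mean less growth of the strain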
Settings: growth OD

Measured: normalized growth

c1cc2c(cc1[C@H]1OC[C@H]3[C@@H]1CO[C@H]3c1ccc3c(c1)OCO3)OCO2
active: S. cerevisiae deletion strains, locus YKL068W, hits give low values 0.929 | S. cerevisiae deletion strains, locus YKL085W, strain MDH1 (second series), hits give low values 0.915 | S. cerevisiae deletion strains, locus YKL085W, strain MDH1, hits give low values 0.915 | S. cerevisiae deletion strains, locus YKL160W, strain elf1, hits give low values 0.878 | S. cerevisiae deletion strains, locus YKR001C, strain vps1, hits give low values 0.683 | S. cerevisiae deletion strains, locus YKR026C, strain gcn3, hits give low values 0.916 | S. cerevisiae deletion strains, locus YKR091W, strain srl3, hits give low values 0.899 | S. cerevisiae deletion strains, locus YLL001W, strain dnm1, hits give low values 0.887 | S. cerevisiae deletion strains, locus YLL026W, hits give low values 0.922 | S. cerevisiae deletion strains, locus YLL041C, strain sdh2, hits give low values 0.926 | S. cerevisiae deletion strains, locus YLR039C, strain RIC1, hits give low values 0.398 | S. cerevisiae deletion strains, locus YLR102C, strain apc9, hits give low values 0.923 | S. cerevisiae deletion strains, locus YLR221C, strain rsa3, hits give low values 0.886 | S. cerevisiae deletion strains, locus YLR258W, strain gsy2, hits give low values 0.914 | S. cerevisiae deletion strains, locus YLR262C, strain YPT6 (second series), hits give low values 0.455 | S. cerevisiae deletion strains, locus YLR262C, strain YPT6, hits give low values 0.415 | S. cerevisiae deletion strains, locus YLR268W, strain sec22, hits give low values 0.833 | S. cerevisiae deletion strains, locus YLR320W, strain mms22, hits give low values 0.732 | S. cerevisiae deletion strains, locus YLR330W, strain CHS5, hits give low values 0.816 | S. cerevisiae deletion strains, locus YLR342W, strain FKS1 (second series), hits give low values 0.77 | S. cerevisiae deletion strains, locus YLR342W, strain FKS1, hits give low values 0.9 | S. cerevisiae deletion strains, locus YLR418C, strain cdc73, hits give low values 0.692 | S. cerevisiae deletion strains, locus YML032C, strain rad52, hits give low values 0.902 | S. cerevisiae deletion strains, locus YML120C, strain ndi1, hits give low values 0.897 | S. cerevisiae deletion strains, locus YML124C, strain tub3, hits give low values 0.902 | S. cerevisiae deletion strains, locus YMR058W, strain fet3, hits give low values 0.896 | S. cerevisiae deletion strains, locus YMR078C, strain ctf18, hits give low values 0.892 | S. cerevisiae deletion strains, locus YMR125W, strain sto1, hits give low values 0.826 | S. cerevisiae deletion strains, locus YMR205C, strain PFK2, hits give low values 0.774 | S. cerevisiae deletion strains, locus YNL071W, strain lat1, hits give low values 0.614 | S. cerevisiae deletion strains, locus YNL153C, strain GIM3, hits give low values 0.822 | S. cerevisiae deletion strains, locus YNL307C, strain MCK1, hits give low values 0.797 | S. cerevisiae deletion strains, locus YNR049C, strain mso1, hits give low values 0.917 | S. cerevisiae deletion strains, locus YNR052C, strain pop2, hits give low values 0.899 | S. cerevisiae deletion strains, locus YOL147C, strain pex11, hits give low values 0.914 | S. cerevisiae deletion strains, locus YOR070C, strain gyp1, hits give low values 0.908 | S. cerevisiae deletion strains, locus YOR080W, strain dia2, hits give low values 0.909 | S. cerevisiae deletion strains, locus YOR083W, strain WHI5, hits give low values 0.877 | S. cerevisiae deletion strains, locus YOR144C, strain elg1, hits give low values 0.907 | S. cerevisiae deletion strains, locus YOR184W, strain ser1, hits give low values 0.624 | S. cerevisiae deletion strains, locus YOR265W, strain rbl2, hits give low values 0.906 | S. cerevisiae deletion strains, locus YOR270C, strain vph1, hits give low values 0.639 | S. cerevisiae deletion strains, locus YOR290C, strain snf2, hits give low values 0.828 | S. cerevisiae deletion strains, locus YOR316C, strain cot1, hits give low values 0.912 | S. cerevisiae deletion strains, locus YPL051W, strain arl3, hits give low values 0.865 | S. cerevisiae deletion strains, locus YPL078C, strain atp4, hits give low values 0.863 | S. cerevisiae deletion strains, locus YPL240C, strain hsp82, hits give low values 0.919 | S. cerevisiae deletion strains, locus YPR119W, strain clb2, hits give low values 0.914 | S. cerevisiae deletion strains, locus YPR141C, strain kar3, hits give low values 0.897 | S. cerevisiae deletion strains, locus YPR163C, strain tif3, hits give low values 0.866 | S. cerevisiae deletion strains, locus YPR167C, strain met16, hits give low values 0.887 | S. cerevisiae deletion strains, strain wtn01, hits give low values 0.854
inactive: S. cerevisiae deletion strains, locus YJR075W, strain HOC1, hits give low values 0.914 | S. cerevisiae deletion strains, locus YKL009W, strain mrt4, hits give low values 0.922 | S. cerevisiae deletion strains, locus YKL190W, strain CNB1, hits give low values 0.947 | S. cerevisiae deletion strains, locus YLR027C, strain aat2, hits give low values 0.931 | S. cerevisiae deletion strains, locus YLR058C, strain SHM2, hits give low values 0.943 | S. cerevisiae deletion strains, locus YLR113W, strain HOG1, hits give low values 0.865 | S. cerevisiae deletion strains, locus YLR357W, strain rsc2, hits give low values 0.951 | S. cerevisiae deletion strains, locus YLR370C, strain arc18, hits give low values 0.914 | S. cerevisiae deletion strains, locus YLR371W, strain rom2, hits give low values 0.912 | S. cerevisiae deletion strains, locus YLR384C, strain iki3, hits give low values 0.936 | S. cerevisiae deletion strains, locus YML016C, strain PPZ1, hits give low values 0.947 | S. cerevisiae deletion strains, locus YMR129W, hits give low values 0.925 | S. cerevisiae deletion strains, locus YMR223W, strain ubp8, hits give low values 0.914 | S. cerevisiae deletion strains, locus YMR231W, strain pep5, hits give low values 0.934 | S. cerevisiae deletion strains, locus YMR307W, strain GAS1, hits give low values 0.9 | S. cerevisiae deletion strains, locus YNL067W, strain RPL9B, hits give low values 0.957 | S. cerevisiae deletion strains, locus YNL128W, strain TEP1, hits give low values 1.01 | S. cerevisiae deletion strains, locus YNL183C, strain NPR1, hits give low values 0.925 | S. cerevisiae deletion strains, locus YNL209W, strain ssb2, hits give low values 0.958 | S. cerevisiae deletion strains, locus YNL233W, strain BNI4, hits give low values 0.882 | S. cerevisiae deletion strains, locus YNL248C, strain rpa49, hits give low values 0.948 | S. cerevisiae deletion strains, locus YNL250W, strain rad50, hits give low values 0.929 | S. cerevisiae deletion strains, locus YNL271C, strain bni1, hits give low values 0.932 | S. cerevisiae deletion strains, locus YNL298W, strain CLA4, hits give low values 0.922 | S. cerevisiae deletion strains, locus YNL322C, strain KRE1 (second series), hits give low values 0.907 | S. cerevisiae deletion strains, locus YNL322C, strain KRE1, hits give low values 0.94 | S. cerevisiae deletion strains, locus YOL012C, strain htz1 0.632 | S. cerevisiae deletion strains, locus YOR001W, strain rrp6, hits give low values 0.945 | S. cerevisiae deletion strains, locus YOR061W, strain CKA2, hits give low values 0.948 | S. cerevisiae deletion strains, locus YOR069W, strain VPS5, hits give low values 0.962 | S. cerevisiae deletion strains, locus YOR106W, strain vam3, hits give low values 0.908 | S. cerevisiae deletion strains, locus YOR136W, strain idh2, hits give low values 0.973 | S. cerevisiae deletion strains, locus YOR231W, strain MKK1, hits give low values 0.897 | S. cerevisiae deletion strains, locus YPL055C, strain LGE1, hits give low values 0.923 | S. cerevisiae deletion strains, locus YPL106C, strain sse1, hits give low values 0.886 | S. cerevisiae deletion strains, locus YPL241C, strain CIN2, hits give low values 0.945 | S. cerevisiae deletion strains, locus YPL256C, strain CLN2, hits give low values 0.898 | S. cerevisiae strains, strain wild type, hits give low values 0.93
